Records with an inconclusive call do not appear. Active and inactive are the calls of the source. Rule for the calls: active = hit-call score of the fitted dose curve at least 0.9, where 1 is the maximum; inconclusive = response in the unintended direction; inactive = score below 0.9.
Tests used:
[1] = molecular target: Estrogen receptor (Homo sapiens) (UniProt P03372); test: OT_ER_ERaERa_1440: Odyssey Thera (OT) 24-hour HEK293T Protein-Complementation Assay for Estrogen Receptor-alpha/-alpha Homodimer (AID 2283349);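 note: hits raise fluorescence above DMSO for agonists and antagonists alike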
Method in brief: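 Protein-fragment complementation between two human ERα ligand-binding domains (aa 310-547) in stably transfected HEK293T cells was monitored after 24 h treatment, using fluorescence intensity relative to vehicle controls.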

[2] = molecular target: Estrogen receptor (Homo sapiens) (UniProt P03372); test: OT_ER_ERaERa_0480: Odyssey Thera (OT) 8-hour HEK293T Protein-Complementation Assay for Estrogen Receptor-alpha/-alpha Homodimer (AID 2283351);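 note: rise in fluorescence from reassembled reporter fragments on ERα LBD homodimer in nucleus or whole cell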
Method in brief: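 Binding reporter in which dimerisation of ERα LBD (aa 310-547) fusions reconstitutes a fluorescent reporter in HEK293T cells. Compounds incubated 8 h; mean fluorescence intensity increase versus DMSO scored.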

[3] = molecular target: T1, Estrogen receptor (Homo sapiens) + Estrogen receptor beta (Homo sapiens) (UniProt P03372+Q92731); test: OT_ER_ERaERb_0480: Odyssey Thera (OT) 8-hour HEK293T Protein-Complementation Assay for Estrogen Receptor-alpha/-beta Heterodimer (AID 2283352)
Method in brief: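 Fluorescence increase from reconstituted reporter fragments, quantified by laser scanning cytometer, reflects ER-alpha/ER-beta heterodimer formation in human HEK293T cells. Exposure 8 h; positive-direction fitting against DMSO vehicle.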

[4] = molecular target: T1, Estrogen receptor (Homo sapiens) + Estrogen receptor beta (Homo sapiens); test: OT_ER_ERaERb_1440: Odyssey Thera (OT) 24-hour HEK293T Protein-Complementation Assay for Estrogen Receptor-alpha/-beta Homodimer (AID 2283356);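 note: heteromer of ER alpha and ER beta binding domains; hits raise reporter fluorescence and both agonists and antagonists give an increase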
Method in brief: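 Fragment complementation between ER alpha (310-547) and ER beta (263-489) ligand-binding domains in HEK293T cells; signal read 24 h post-dosing by laser scanning cytometer. Gain of fluorescence relative to DMSO fitted.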

[5] = molecular target: Estrogen receptor (Homo sapiens) (UniProt P03372); test: NVS_NR_hER: NovaScreen (NVS) Nuclear Receptor Binding Assay for human Estrogen Receptor (ER) (AID 2283348)
Method in brief: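 Scintillation signal from bound radioligand was measured 18 hours after chemical addition to cell-free MCF7 protein extracts, with DMSO as baseline. Activity was scored as signal loss; compounds ran first at 25 uM in duplicate.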

[6] = molecular target: Bile acid receptor (Homo sapiens) (UniProt Q96RI1); test: NVS_NR_hFXR_Antagonist: NovaScreen (NVS) Nuclear Receptor Binding Assay for human Farnesoid X Receptor Antagonism (FXR) (AID 2283350)
Method in brief: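 Cell-free TR-FRET ligand-binding read-out on human FXR (NR1H4) in antagonist mode, measured 1 h after dosing. Primary screen in duplicate at 25 uM, actives retested in concentration series; signal loss scored versus DMSO.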

[7] = molecular target: Estrogen receptor beta (Homo sapiens) (UniProt Q92731); test: OT_ER_ERbERb_0480: Odyssey Thera (OT) 8-hour HEK293T Protein-Complementation Assay for Estrogen Receptor-beta/-beta Homodimer (AID 2283357);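 note: active means signal gain over DMSO baseline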
Method in brief: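 Cells (HEK293T, stable ER-beta LBD PCA pair) are treated 8 hours, fixed and Draq5-stained; signal is fluorescence intensity increase relative to vehicle, fitted in the gain direction.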

[8] = molecular target: Retinoic acid receptor alpha (Homo sapiens) (UniProt P10276); test: NVS_NR_hRAR_Antagonist: NovaScreen (NVS) Nuclear Receptor Binding Assay for human Retinoic Acid Alpha Receptor Antagonism (RAR) (AID 2283358)
Method in brief: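 TR-FRET, cell-free, antagonist format; 2 h incubation after dosing; DMSO = baseline; signal loss fitted; 25 uM duplicate primary, then conc. series.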

[9] = molecular target: human Thyroid Receptor Alpha (TRa), THRA (gene 7067) (UniProt P10827); test: NVS_NR_hTRa_Antagonist: NovaScreen (NVS) Nuclear Receptor Binding Assay for human Thyroid Receptor Alpha Antagonism (TRa) (AID 2283362);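 note: activity is loss of signal relative to DMSO baseline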
Method in brief: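 Actives from a duplicate 25 uM single-point screen were retested in concentration series. The cell-free antagonist-format binding assay was read by AlphaLISA chemiluminescence at 1 h, scored as signal loss relative to DMSO.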

[10] = molecular target: Glucocorticoid receptor (Homo sapiens) (UniProt P04150); test: NVS_NR_hGR: NovaScreen (NVS) Nuclear Receptor Binding Assay for human Glucocorticoid Receptor (GR) (AID 2283363);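 for AC50: activity is loss of specific radioligand binding signal relative to DMSO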
Method in brief: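 Competitive displacement of a labelled ligand was measured on cell-free receptor preparations after 16 h exposure. Initial testing used 25 uM in duplicate with plate controls; confirmed actives went into concentration series.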

PGR (gene 5241) = PGR (gene 5241) (UniProt P06401); test: NVS_NR_hPR: NovaScreen (NVS) Nuclear Receptor Binding Assay for human Progestron Receptor (PR) (AID 2283360);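 note: active means loss of bound radioligand signal versus DMSO baseline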
Method in brief: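 T47D lysate; tritiated or iodinated radioligand; scintillation count at 18 h. DMSO = negative control/baseline. Primary: 25 uM, duplicate. Secondary: concentration series for actives.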

[11] = molecular target: rat Mineralocorticoid Receptor (MR), Nr3c2 (gene 25672) (UniProt P22199); test: NVS_NR_rMR: NovaScreen (NVS) Nuclear Receptor Binding Assay for rat Mineralocorticoid Receptor (MR) (AID 2283355)
Method in brief: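 Adrenalectomized rat brain supernatant was dosed with test chemical, then radioligand binding was measured by scintillation counting at 24 h. Initial testing ran in duplicate at 25 uM, followed by concentration series for actives.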

[12] = molecular target: Androgen Receptor/SRC-1 Co-activator, AR (gene 367) (UniProt P10275); test: OT_AR_ARSRC1_0960: Odyssey Thera (OT) 16-hour HEK293T Protein-Complementation Assay for Androgen Receptor/SRC-1 Co-activator (AID 2283353);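 note: actives raise the signal above DMSO so potency reflects increased AR and SRC-1 complex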
Method in brief: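 Interaction of AR with SRC-1 was followed by YFP fragment complementation in HEK293T cells after 16 h of dosing. Gain of nuclear-over-cytoplasmic 488 nm fluorescence against DMSO controls defined activity.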

[13] = molecular target: Androgen Receptor/SRC-1 Co-activator, AR (gene 367) (UniProt P10275); test: OT_AR_ARSRC1_0480: Odyssey Thera (OT) 8-hour HEK293T Protein-Complementation Assay for Androgen Receptor/SRC-1 Co-activator (AID 2283354);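 note: hits raise the complementation signal above DMSO so AC50 marks enhancers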
Method in brief: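 Measures AR/SRC-1 binding by Venus YFP fragment complementation in HEK293T stable lines at 8 h post-dose. Imaging quantifies the 488nm nucleus/cytoplasm ratio in ≥400 cells; DMSO defines baseline.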

[14] = molecular target: Nuclear receptor subfamily 1 group I member 2 (Homo sapiens) (UniProt O75469); test: NVS_NR_hPXR: NovaScreen (NVS) Nuclear Receptor Binding Assay for human Pregnane X Receptor (PXR) (AID 2283365);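 note: a drop in FRET signal versus DMSO baseline means the compound binds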
Method in brief: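 Human PXR binding measured by TR-FRET in a cell-free format, 2 h exposure. Single-concentration duplicates at 25 uM preceded concentration-response retests of actives; endpoint fitted positively relative to DMSO, loss of signal indicating binding.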

[15] = molecular target: guinea pig Sigma Receptor, Non-selective Binding, SIGMAR1 (gene 100135589) (UniProt Q60492); test: NVS_OR_gSIGMA_NonSelective: NovaScreen (NVS) Nuclear Receptor Binding Assay for guinea pig Sigma Receptor, Non-selective Binding (AID 2283367)
Method in brief: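 gp brain membr., radioligand displacement, 1 h, filtration + scint. counting; DMSO = baseline; 25 uM x2 primary, conc.-response confirm.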

Measured: AC50

Chain of Glucocorticoid receptor (Homo sapiens) (P04150 whole entry, looked up): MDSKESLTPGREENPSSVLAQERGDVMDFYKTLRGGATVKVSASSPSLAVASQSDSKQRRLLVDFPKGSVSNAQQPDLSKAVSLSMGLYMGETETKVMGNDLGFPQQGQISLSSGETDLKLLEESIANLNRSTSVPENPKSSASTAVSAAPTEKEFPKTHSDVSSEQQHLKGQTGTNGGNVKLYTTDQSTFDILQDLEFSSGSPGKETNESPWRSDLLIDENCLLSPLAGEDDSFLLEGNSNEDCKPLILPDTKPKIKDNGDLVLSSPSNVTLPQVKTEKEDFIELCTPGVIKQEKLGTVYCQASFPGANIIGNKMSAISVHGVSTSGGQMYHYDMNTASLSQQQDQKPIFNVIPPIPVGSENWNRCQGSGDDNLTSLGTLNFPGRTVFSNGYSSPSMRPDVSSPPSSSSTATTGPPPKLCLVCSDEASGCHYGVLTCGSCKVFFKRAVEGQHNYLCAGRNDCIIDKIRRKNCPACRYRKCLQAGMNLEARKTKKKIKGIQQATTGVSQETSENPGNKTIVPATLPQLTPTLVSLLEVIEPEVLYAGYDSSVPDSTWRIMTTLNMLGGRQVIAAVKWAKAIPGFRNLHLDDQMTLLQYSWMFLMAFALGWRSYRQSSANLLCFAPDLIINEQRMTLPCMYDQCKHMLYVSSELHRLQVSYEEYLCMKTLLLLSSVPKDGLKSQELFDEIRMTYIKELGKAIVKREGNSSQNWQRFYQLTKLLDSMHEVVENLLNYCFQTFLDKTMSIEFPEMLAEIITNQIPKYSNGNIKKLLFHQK
Chain of Bile acid receptor (Homo sapiens) (Q96RI1 whole entry, looked up): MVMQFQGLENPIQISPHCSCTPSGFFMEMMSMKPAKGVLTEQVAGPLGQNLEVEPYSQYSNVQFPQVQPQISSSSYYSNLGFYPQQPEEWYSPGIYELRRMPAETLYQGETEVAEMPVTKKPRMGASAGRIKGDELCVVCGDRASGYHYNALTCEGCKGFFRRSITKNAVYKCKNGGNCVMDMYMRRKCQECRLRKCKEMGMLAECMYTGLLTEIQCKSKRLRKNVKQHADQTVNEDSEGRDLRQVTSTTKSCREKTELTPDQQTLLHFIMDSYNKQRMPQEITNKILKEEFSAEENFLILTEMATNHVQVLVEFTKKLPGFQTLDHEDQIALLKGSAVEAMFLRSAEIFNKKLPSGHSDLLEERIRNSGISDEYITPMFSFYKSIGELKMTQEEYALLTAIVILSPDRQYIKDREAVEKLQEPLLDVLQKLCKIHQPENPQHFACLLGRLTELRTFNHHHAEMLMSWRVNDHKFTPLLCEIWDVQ
Chain of Estrogen receptor beta (Homo sapiens) (Q92731 whole entry, looked up, the tested form may be a part): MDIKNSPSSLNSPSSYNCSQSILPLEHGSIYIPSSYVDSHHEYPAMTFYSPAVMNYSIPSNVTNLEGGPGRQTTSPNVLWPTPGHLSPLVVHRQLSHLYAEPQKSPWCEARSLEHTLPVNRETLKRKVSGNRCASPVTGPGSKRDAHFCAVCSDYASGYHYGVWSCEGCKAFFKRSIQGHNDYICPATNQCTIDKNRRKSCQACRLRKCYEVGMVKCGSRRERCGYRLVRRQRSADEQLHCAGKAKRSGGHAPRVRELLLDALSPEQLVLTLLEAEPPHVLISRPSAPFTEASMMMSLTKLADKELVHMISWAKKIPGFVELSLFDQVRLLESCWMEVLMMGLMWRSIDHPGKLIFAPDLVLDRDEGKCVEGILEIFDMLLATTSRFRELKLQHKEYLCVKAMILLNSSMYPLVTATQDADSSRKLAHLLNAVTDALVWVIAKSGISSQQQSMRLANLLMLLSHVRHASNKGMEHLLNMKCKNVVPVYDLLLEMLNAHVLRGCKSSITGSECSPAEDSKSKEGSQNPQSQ
T1 sequence (P03372 whole entry, looked up, the tested form may be a part): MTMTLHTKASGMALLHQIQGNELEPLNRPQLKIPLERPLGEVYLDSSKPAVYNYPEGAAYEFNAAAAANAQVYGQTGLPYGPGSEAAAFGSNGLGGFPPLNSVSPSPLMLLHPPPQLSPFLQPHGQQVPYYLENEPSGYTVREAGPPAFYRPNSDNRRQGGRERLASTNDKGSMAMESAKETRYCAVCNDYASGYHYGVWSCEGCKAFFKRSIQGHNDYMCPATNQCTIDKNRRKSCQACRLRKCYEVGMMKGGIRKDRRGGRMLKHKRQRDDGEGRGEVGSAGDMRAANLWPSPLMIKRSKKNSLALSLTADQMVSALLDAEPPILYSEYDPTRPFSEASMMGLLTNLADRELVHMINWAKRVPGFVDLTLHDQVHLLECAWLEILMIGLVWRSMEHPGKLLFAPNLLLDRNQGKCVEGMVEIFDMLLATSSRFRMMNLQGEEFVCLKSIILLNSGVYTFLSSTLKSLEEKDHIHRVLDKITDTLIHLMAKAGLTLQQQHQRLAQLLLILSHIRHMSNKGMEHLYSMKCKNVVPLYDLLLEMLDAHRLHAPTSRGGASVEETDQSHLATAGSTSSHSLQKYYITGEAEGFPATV
T1 sequence (Q92731 whole entry, looked up, the tested form may be a part): as the sequence (Q92731 whole entry, looked up, the tested form may be a part) above
Chain of Estrogen receptor (Homo sapiens) (P03372 whole entry, looked up, the tested form may be a part): as the sequence (P03372 whole entry, looked up, the tested form may be a part) above
Chain of human Thyroid Receptor Alpha (TRa), THRA (gene 7067) (P10827 whole entry, looked up): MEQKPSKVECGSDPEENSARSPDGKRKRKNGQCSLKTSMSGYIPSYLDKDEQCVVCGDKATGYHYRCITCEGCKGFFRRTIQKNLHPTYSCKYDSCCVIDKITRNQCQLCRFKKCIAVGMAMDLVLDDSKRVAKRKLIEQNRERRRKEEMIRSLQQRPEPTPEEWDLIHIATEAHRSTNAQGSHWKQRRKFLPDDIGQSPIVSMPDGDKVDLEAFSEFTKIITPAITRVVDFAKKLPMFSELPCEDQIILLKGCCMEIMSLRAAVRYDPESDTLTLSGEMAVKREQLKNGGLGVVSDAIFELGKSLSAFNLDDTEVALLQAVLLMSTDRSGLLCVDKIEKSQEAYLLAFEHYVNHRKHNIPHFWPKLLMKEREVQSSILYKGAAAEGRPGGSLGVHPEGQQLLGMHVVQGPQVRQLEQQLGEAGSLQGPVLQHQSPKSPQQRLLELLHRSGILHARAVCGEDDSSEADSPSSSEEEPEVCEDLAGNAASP
Chain of Androgen Receptor/SRC-1 Co-activator, AR (gene 367) (P10275 whole entry, looked up, the tested form may be a part): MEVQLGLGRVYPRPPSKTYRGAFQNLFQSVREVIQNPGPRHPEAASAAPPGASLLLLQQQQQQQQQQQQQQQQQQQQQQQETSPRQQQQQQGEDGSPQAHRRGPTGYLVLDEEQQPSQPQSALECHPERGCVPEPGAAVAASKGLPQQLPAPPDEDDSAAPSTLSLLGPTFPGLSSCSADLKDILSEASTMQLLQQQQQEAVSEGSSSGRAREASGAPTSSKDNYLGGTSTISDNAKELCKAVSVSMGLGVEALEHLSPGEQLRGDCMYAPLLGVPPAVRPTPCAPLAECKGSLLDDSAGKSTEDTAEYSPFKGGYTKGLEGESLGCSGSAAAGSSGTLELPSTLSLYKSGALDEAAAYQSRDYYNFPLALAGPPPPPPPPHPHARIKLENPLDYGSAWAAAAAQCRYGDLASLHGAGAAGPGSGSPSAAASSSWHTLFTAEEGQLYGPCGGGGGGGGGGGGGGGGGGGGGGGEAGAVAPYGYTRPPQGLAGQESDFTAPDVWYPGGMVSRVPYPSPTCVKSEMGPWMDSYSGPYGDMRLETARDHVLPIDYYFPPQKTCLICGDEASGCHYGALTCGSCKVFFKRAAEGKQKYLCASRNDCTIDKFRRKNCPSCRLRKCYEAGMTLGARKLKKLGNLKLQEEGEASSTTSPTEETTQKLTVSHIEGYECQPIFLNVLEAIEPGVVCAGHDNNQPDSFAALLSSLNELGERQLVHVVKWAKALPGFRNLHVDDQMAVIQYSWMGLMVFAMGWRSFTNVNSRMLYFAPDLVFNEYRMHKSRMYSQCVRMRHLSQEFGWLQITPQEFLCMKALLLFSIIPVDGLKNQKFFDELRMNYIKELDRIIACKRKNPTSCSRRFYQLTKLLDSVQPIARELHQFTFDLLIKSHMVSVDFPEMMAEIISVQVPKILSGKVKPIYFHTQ

CNC(=O)N(C)c1nnc(C(C)(C)C)s1
inactive: [1] | [2] | [3] | [4]

OC(c1ccc(Cl)cc1)(c1ccc(Cl)cc1)C(Cl)(Cl)Cl
inactive: [5] | [1] | [6] | [2] | [8] | [9]
active: [3] 11.8 µM | [4] 11.9 µM | [7] 12 µM | [10] 6.9 µM

CC1(C)C(C=C(Cl)Cl)C1C(=O)OC(C#N)c1cccc(Oc2ccccc2)c1 (stereo not drawn)
inactive: [5] | [1] | [2] | [3] | [4] | [7] | [8] | PGR (gene 5241) | [10]

CC(C)=CC1C(C(=O)OCc2coc(Cc3ccccc3)c2)C1(C)C (stereo not drawn)
inactive: [5] | [1] | [2] | PGR (gene 5241) | [10]

CCOc1nc(C(Cl)(Cl)Cl)ns1
inactive: [1] | [2] | [3] | [11] | [4] | [7]

Nc1c(Cl)c(F)nc(OCC(=O)O)c1Cl
inactive: [1] | [2] | [3] | [12] | [13] | [4] | [7]

CCNC(=O)NC(=O)C(C#N)=NOC
inactive: [1] | [6] | [2] | [10] | [14]

CO/N=C(/C1=NOCCO1)c1ccccc1Oc1ncnc(Oc2ccccc2Cl)c1F
inactive: [1] | [2]

Clc1cccc(C(Cl)(Cl)Cl)n1
inactive: [1] | [2] | [3] | [12] | [13] | [4]

Cc1cnc(C2=NC(C)(C(C)C)C(=O)N2)c(C(=O)O)c1 (stereo not drawn)
inactive: [1] | [2] | [3] | [12] | [13] | [4] | [7] | [9]

CCOP(=S)(OCC)Oc1nc(Cl)n(C(C)C)n1
inactive: [1] | [2]

Cc1c(COC(=O)[C@@H]2[C@H](/C=C(\Cl)C(F)(F)F)C2(C)C)cccc1-c1ccccc1
inactive: [5] | [1] | [2] | [3] | [7] | [8] | PGR (gene 5241)
active: [4] 72.3 µM

Cc1nc(N(C)C)nc(OC(=O)N(C)C)c1C
inactive: [1] | [2] | [3] | [4] | [7]

CCC(C)n1c(=O)[nH]c(C)c(Br)c1=O (stereo not drawn)
inactive: [1] | [2] | [3] | [4]

COP(=S)(OC)Oc1ccc([N+](=O)[O-])c(C)c1
active: PGR (gene 5241) 4.97 µM | [10] 9.62 µM | [15] 3.93 µM
inactive: [1] | [6] | [2] | [3] | [4] | [7] | [9]

CC1(C)CCC(=Cc2ccc(Cl)cc2)C1(O)Cn1cncn1 (stereo not drawn)
inactive: [1] | [2] | [3] | [4] | [7]
active: [12] 16.3 µM | [13] 15.5 µM
